“And” between values parts separate entries of the source, which are not always exact repeats. Identical values can stand only once. Screen size: about 5,500 compounds; about 2,000 (36%) were called active. Roughly 18% stayed inconclusive and do not appear here. Rule as the data show it: active = normalized growth mostly below about 0.91 (no sharp cut-off); inconclusive = no clear call, values can overlap the other calls; inactive = mostly above about 0.92. The list shows a part of the results.
Assay: chemical genetic growth profiling, strain panel (AID 1159580);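 also: tested at 20 µM; growth read once vehicle control cultures reached saturation at 30 °C; 1 = growth at the plate median or of vehicle wells; lower values mean less growth of the strain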
Details: S. cerevisiae deletion strains, growth OD

Measured: normalized growth

CC(=O)/C=C\[C@@H]1[C@@]2(C)CCCC(C)(C)C2CC[C@@]1(C)O (some centres not stated)
inactive: locus YAL013W, strain DEP1, stronger effect = lower value 0.964 | locus YAL021C, strain ccr4, stronger effect = lower value 0.989 | locus YAL026C, strain drs2, stronger effect = lower value 0.971 | locus YAL030W, strain snc1, stronger effect = lower value 0.974 | locus YBL061C, strain skt5, stronger effect = lower value 0.983 | locus YBR009C, strain hhf1, stronger effect = lower value 0.971 | locus YBR021W, strain FUR4, stronger effect = lower value 0.99 | locus YBR023C, strain chs3, stronger effect = lower value 0.977 | locus YBR171W, strain sec66, stronger effect = lower value 0.96 | locus YBR229C, strain ROT2, stronger effect = lower value 0.946 | locus YBR231C, strain swc5, stronger effect = lower value 0.988 | locus YBR279W, strain paf1, stronger effect = lower value 0.966 | locus YCL011C, strain gbp2, stronger effect = lower value 0.966 | locus YCL016C, strain dcc1, stronger effect = lower value 0.988 | locus YCL029C, strain bik1, stronger effect = lower value 0.985 | locus YCL061C, strain MRC1, stronger effect = lower value 0.988 | locus YCL069W, strain vba3, stronger effect = lower value 0.949 | locus YCR088W, strain abp1, stronger effect = lower value 0.986 | locus YDL005C, strain med2, stronger effect = lower value 0.971 | locus YDL035C, strain GPR1, stronger effect = lower value 0.963 | locus YDL040C, strain nat1, stronger effect = lower value 0.983 | locus YDL074C, strain BRE1, stronger effect = lower value 0.901 | locus YDL101C, strain DUN1, stronger effect = lower value 0.952 | locus YDL134C, strain PPH21, stronger effect = lower value 0.964 | locus YDL185W, strain tfp1, stronger effect = lower value 0.966 | locus YDL192W, strain arf1, stronger effect = lower value 0.98 | locus YDR001C, strain nth1, stronger effect = lower value 0.967 | locus YDR069C, strain doa4, stronger effect = lower value 0.973 | locus YDR101C, strain arx1, stronger effect = lower value 0.995 | locus YDR137W, strain rgp1, stronger effect = lower value 0.902 | locus YDR150W, strain NUM1, stronger effect = lower value 0.967 | locus YDR159W, strain sac3, stronger effect = lower value 0.922 | locus YDR162C, strain NBP2, stronger effect = lower value 0.843 | locus YDR195W, strain ref2 0.955 | locus YDR297W, strain sur2, stronger effect = lower value 0.982 | locus YDR318W, strain mcm21, stronger effect = lower value 1 | locus YDR334W, strain swr1, stronger effect = lower value 0.946 | locus YDR335W, strain msn5, stronger effect = lower value 0.981 | locus YDR388W, stronger effect = lower value 0.987 | locus YDR392W, strain spt3, stronger effect = lower value 0.842 | locus YDR502C, strain sam2, stronger effect = lower value 0.951 | locus YEL003W, strain gim4, stronger effect = lower value 0.976 | locus YEL037C, strain rad23, stronger effect = lower value 0.969 | locus YEL061C, strain CIN8 (second series), stronger effect = lower value 0.961 | locus YEL061C, strain CIN8, stronger effect = lower value 0.968 | locus YER015W, strain faa2, stronger effect = lower value 0.966 | locus YER016W, strain bim1, stronger effect = lower value 0.982 | locus YER110C, stronger effect = lower value 0.985 | locus YER111C, strain swi4, stronger effect = lower value 0.978 | locus YER155C, strain BEM2 (second series), stronger effect = lower value 0.982 | locus YER155C, strain BEM2, stronger effect = lower value 0.972 | locus YER167W, strain BCK2, stronger effect = lower value 0.989 | locus YFR010W, strain ubp6, stronger effect = lower value 0.967 | locus YGL078C, strain dbp3, stronger effect = lower value 0.968 | locus YGL086W, strain mad1, stronger effect = lower value 0.996 | locus YGL167C, strain pmr1, stronger effect = lower value 0.971 | locus YGL173C, strain kem1, stronger effect = lower value 0.975 | locus YGL227W, strain vid30, stronger effect = lower value 0.982 | locus YGL240W, strain doc1, stronger effect = lower value 0.976 | locus YGL248W, strain PDE1, stronger effect = lower value 0.969 | locus YGL253W, strain hxk2, stronger effect = lower value 0.975 | locus YGR078C, strain PAC10, stronger effect = lower value 0.963 | locus YGR135W, strain pre9, stronger effect = lower value 0.922 | locus YGR229C, strain SMI1, stronger effect = lower value 0.933 | locus YGR252W, strain gcn5, stronger effect = lower value 1.05 | locus YHR013C, strain ard1, stronger effect = lower value 0.964 | locus YHR027C, strain rpn1, stronger effect = lower value 0.967 | locus YHR030C, strain SLT2, stronger effect = lower value 0.993 and 0.958 | locus YHR079C, strain IRE1 (second series), stronger effect = lower value 0.987 | locus YHR079C, strain IRE1, stronger effect = lower value 0.989 | locus YHR094C, strain hxt1, stronger effect = lower value 0.99 | locus YHR129C, strain ARP1, stronger effect = lower value 0.975 | locus YHR142W, strain chs7, stronger effect = lower value 0.979 | locus YHR200W, strain rpn10, stronger effect = lower value 0.988 | locus YIL066C, strain RNR3, stronger effect = lower value 0.953 | locus YIL073C, strain SPO22, stronger effect = lower value 1.02 | locus YIL125W, strain kgd1, stronger effect = lower value 0.991 | locus YIR030C, strain dcg1, stronger effect = lower value 0.978 | locus YJL092W, strain hpr5, stronger effect = lower value 0.98 | locus YJL095W, strain BCK1 (second series), stronger effect = lower value 0.963 | locus YJL095W, strain BCK1, stronger effect = lower value 0.916 and 0.981 | locus YJL115W, strain asf1, stronger effect = lower value 0.96 | locus YJL129C, strain trk1, stronger effect = lower value 0.957 | locus YJL134W, strain LCB3, stronger effect = lower value 0.969 | locus YJL154C, strain vps35, stronger effect = lower value 0.973 | locus YJL164C, strain tpk1, stronger effect = lower value 0.997 | locus YJL166W, strain qcr8, stronger effect = lower value 0.982 | locus YJL168C, strain set2, stronger effect = lower value 0.976 | locus YJL187C, strain SWE1 (second series), stronger effect = lower value 0.945 | locus YJL187C, strain SWE1, stronger effect = lower value 0.969 | locus YJR043C, strain POL32, stronger effect = lower value 1.03 | locus YJR066W, strain TOR1, stronger effect = lower value 0.951

Source: PubChem BioAssay AID1159580 (chemical genetic matrix, 2015)
